The campaign covered roughly 330,000 compounds. About 300 (0.091%) were called active. Another 4% or so got no clear call; they are omitted. Calls come from the whole dose curve; as a rule, active = well fitted inhibition curve with a large enough effect; inconclusive = small, poorly fitted or top-dose-only effect, or effect the other way, or another doubt; inactive = no such curve, though single readings can be large or run the other way. The entries come from a sample that favours actives as a whole. A call without a number means that no potency is given here.
Target: Lysosomal acid glucosylceramidase (Homo sapiens) (UniProt P04062)
Test: qHTS Assay for Inhibitors and Activators of N370S glucocerebrosidase as a Potential Chaperone Treatment of Gaucher Disease
Settings: N370S GC spleen homogenate, 4MU-glucoside fluorescence; series mostly up to 59.4 µM
From the text: NIH Chemical Genomics Center [NCGC]
NIH Molecular Libraries Probe Production Centers Network [MLPCN]
Assay Submitter (PI): Wei Zheng
Glucocerebrosidase (GC) catalyzes the hydrolysis of beta-glucocerebroside to glucose and ceramide in lysosomes. Mutations in the glucocerebrosidase gene result in Gaucher disease, an autosomal recessive lysosomal storage disorder. Many of the mutations encountered in patients with Gaucher disease are missense alterations that may cause misfolding, decreased stability and/or mistrafficking of this lysosomal protein. […] These inhibitors include iminosugar analogs and three non-iminosugar inhibitors identified from a previous HTS of 62,000 compounds with the wild type recombinant enzyme. However, the enhancement of enzyme activity by the chaperone action of an enzyme inhibitor must be balanced against the direct inhibition of the enzyme. An enzyme activator could also function as a chaperone by binding to the enzyme and helping to correct its misfolding and mistrafficking. While activators for GC have not yet been identified, they may have better therapeutic potential than inhibitors. Therefore the discovery and development of chemical activators may provide a new strategy for the chaperone therapy.
We have optimized a new assay using N370S mutant GC derived from the spleen of a Gaucher patient. […] In addition, the MLPCN compound library has expanded, which increases the chance of finding new and better probes.
NCGC Assay Protocol Summary:
This is a fluorogenic enzyme assay with 4-methylumbelliferyl-beta-D-glucopyranoside as the substrate and N370S glucocerebrosidase from human spleen homogenate as the enzyme preparation. Upon the hydrolysis of this fluorogenic substrate, the resulting product, […] which can be detected by a standard fluorescence plate reader. Data were normalized to the controls for basal activity (without enzyme) and 100% activity (with enzyme). The AC50 values were determined from concentration-response data modeled with the standard Hill equation.
Assay buffer: 50 mM citric acid (titrated with potassium phosphate to pH 5.0), 100 mM potassium chloride, 10 mM sodium chloride, 1 mM magnesium chloride, 0.01% Tween-20.
1536-well assay protocol:
(1) Add 2 ul/well of spleen homogenate (27 ug final)
(2) Add 23 nL compounds in DMSO solution. The final titration was 0.5 nM to 58 uM.
(3) Add 2 ul of substrate (1 mM final)
(4) Incubate at 37C for 40 min.
(5) Add 2 ul stop solution (1M NaOH and 1M Glycine mixture, pH 10)
(6) Detect the assay plate in a ViewLux plate reader (PerkinElmer) with Ex=365 nm and Em=440nm.
Keywords: Glucocerebrosidase, beta-glucosidase, Gaucher Disease, pharmacological chaperone, chaperone therapy, high throughput screening, glucocerebrosidase inhibitor, MLSMR, MLSCN, NIH Roadmap, qHTS and NCGC
Potency is the fitted concentration of half-maximal effect.

Row | Compound | activity change, negative = inhibition | Potency
1 | O=S(=O)(Nc1ccc2nc(N3CCOCC3)sc2c1)c1ccccc1 | inactive | –
2 | Cc1ccc(NC(=O)CCC(=O)N2CCC(c3ccccc3)=N2)cc1S(=O)(=O)N1CCCCC1 | inactive | –
3 | COc1ccc2[nH]cc(CCNc3ncnc4ccc(-c5ccc(C(=O)N(C)C)cc5)cc34)c2c1 | inactive | –
4 | COc1cccc([C@@H]2Oc3ccc(Br)cc3C(=O)[C@H]2OC(=O)NCc2ccc3c(c2)OCO3)c1 | inactive | –
5 | CCOc1ccc(N(CC(=O)Nc2ccccc2F)S(=O)(=O)c2c(C)[nH]c(=O)[nH]c2=O)cc1 | – | 3.16 µM (active)
6 | Cc1ccc(/C(=C/CN2CCCC2)c2ccccn2)cc1 | inactive | –
7 | CN(CC(=O)NCCc1ccc(F)cc1)CC(=O)Nc1ccc(F)c(F)c1F | inactive | –
8 | COc1ccc(N(CC(=O)NC2CCCCCCC2)S(=O)(=O)c2c(C)nn(C)c2C)cc1 | inactive | –
9 | COc1ccc(N(CC(=O)NC2CCCCC2)S(=O)(=O)c2c(C)[nH]c(=O)[nH]c2=O)cc1 | – | 3.98 µM (active)
10 | CCCC[C@H]1C(=O)N(c2ccccc2)N(c2ccc(O)cc2)C1=O | inactive | –
11 | COC(=O)C(C(=O)OC)[C@@H]1CCCC(=O)C1 | 8.05% [at 12.8 µM] (inactive) | –
12 | CC(C)C[C@@H](CC(=O)N[C@@H](CCC(=O)O)CC(=O)O)NC(=O)[C@@H]1CCCC[C@H]1NC(=O)C[C@@H](NC(=O)C[C@H](CO)NC(=O)[C@@H]1CCCC[C@H]1N)C(C)C | inactive | –
13 | CCc1ccc(CN(C)C(C)C(=O)Nc2ccc(S(=O)(=O)N3CCCC3)cc2)cc1 (stereo not drawn) | inactive | –
14 | CCN(CC)CCCCn1c(-c2ccccc2)nc2c(N3CCOCC3)nc(C)nc21 | inactive | –
15 | COc1ccc(C2CC(O)(c3ccccc3)Oc3cc(C)cc(C)c32)cc1 (stereo not drawn) | inactive | –
16 | OC[C@H]1O[C@@H](n2cnc3c(NC4CCCC4)ncnc32)[C@H](O)[C@H]1O | inactive | –
17 | CCOc1ccc(N(CC(=O)NC2CCCCCC2)S(=O)(=O)c2c(C)[nH]c(=O)[nH]c2=O)cc1 | – | 2.51 µM (active)
18 | CC(=O)Nc1ccc(S(=O)(=O)N2CCN(S(=O)(=O)c3cccs3)CC2)cc1 | inactive | –
19 | COC(=O)N1C(/C=C/C=C/c2ccc(OC)cc2)=Cc2ccccc2C1CC(C)=O (stereo not drawn) | -10.4% [at 12.8 µM] (inactive) | –
20 | O=C1C2C(c3ccccc3)CC=CC2C(c2ccoc2)N1Cc1ccccc1 (stereo not drawn) | inactive | –
21 | COC(=O)c1sc(NC(=O)COC(=O)C2CCC2)c(C(=O)OC)c1C | inactive | –
22 | COC(=O)NC(c1ccccc1)[C@]1(C(C)=O)CCCC1=O (stereo partly drawn) | 0.29% [at 12.8 µM] (inactive) | –

Row | Compound | activity change, negative = inhibition | Potency
23 | COc1cc(C2C(C#N)=C(C)NC3=C2C(=O)CC(C)(C)C3)ccc1O (stereo not drawn) | – | 10 µM (active)
24 | C#CCOCCOCCOCCNc1nc(N2CCN(C(=O)CCCCCCCCCCNC(=O)[C@H](CCCCN)n3cc(C)nn3)CC2)nc(N2CCN(C(=O)CCCCCCCCCCNC(=O)[C@H](CO)n3cc(CCCSC)nn3)CC2)n1 | – | 15.8 µM (active)
25 | CC(C)(O/N=C(\C(=O)N[C@@H]1C(=O)N2C(C(=O)[O-])=C(C[n+]3ccccc3)CS[C@@H]12)c1csc(N)n1)C(=O)O | inactive | –
26 | Cc1cccc(N2CCN(S(=O)(=O)c3ccc4[nH]c(=O)c(=O)[nH]c4c3)CC2C)c1 (stereo not drawn) | – | 12.6 µM (active)
27 | CCCC(Cl)CCCC(Cl)CCC(Cl)CCC(Cl)CCC(Cl)CCCC(Cl)CCC (stereo not drawn) | inactive | –
28 | Cc1cc(C)cc(NC(=O)C(c2ccccc2)N2CCN(CC(=O)N3CCCC3)CC2)c1 (stereo not drawn) | inactive | –
29 | O=C(NCc1ccccn1)[C@]1(C(F)(F)F)C[C@H](CCc2ccccc2)CCCO1 | inactive | –
30 | Cc1cc(N)n2nc(-c3ccc(C(C)(C)C)cc3)cc2n1 | – | 10 µM (active)
31 | COc1ccc(Cl)cc1NC(=O)CN(C)CC(=O)Nc1ccc2c(c1)OCO2 | inactive | –
32 | Cc1ccccc1Nc1nc(N)nc(COC(=O)CCC(=O)c2ccc(F)cc2)n1 | inactive | –
33 | C=CCN1C(=O)c2ccc(C(=O)N3CCC(C(=O)OCC)CC3)cc2C1=O | inactive | –
34 | Cc1cc(C(C)(C)C)n2nc(C)c(-c3ccccc3)c2n1 | inactive | –
35 | O=NO | inactive | –
36 | CCN(c1ccccc1)S(=O)(=O)c1cc(C(=O)NCc2ccccn2)ccc1C | inactive | –
37 | Cc1cccc(N2CCN(C(=O)c3cccc(S(=O)(=O)N4CCc5ccccc5C4)c3)CC2C)c1 (stereo not drawn) | inactive | –
38 | Oc1ccc(O)c2c(O)cccc12 | inactive | –
39 | CCCn1c(-c2ccc(F)cc2)nc2c(NCC3CCCN3CC)nc(C)nc21 (stereo not drawn) | inactive | –
40 | CCc1cccc(NC(=O)COC(=O)c2cc(=O)c3ccccc3o2)c1 | inactive | –
41 | Cc1ccc(NC(=O)Cn2c(C)csc2=O)cc1 | inactive | –
42 | CC1CCCC(NC(=O)c2cc(-c3ccncc3)nc3ccccc23)C1C (stereo not drawn) | inactive | –
43 | Cc1cc(C)c(C#N)c(SCC(=O)N(CC(C)C)C2CCS(=O)(=O)C2)n1 (stereo not drawn) | inactive | –
44 | COc1cc(OC)c2c(c1C(CCN1CCCCC1)c1ccc(N(C)C)cc1)OC(=O)CC2c1ccc(N(C)C)cc1 (stereo not drawn) | inactive | –

Row | Compound | activity change, negative = inhibition | Potency
45 | O=C(NCCc1ccc(F)cc1)c1ccc(S(=O)(=O)N2CCCCC2)cc1 | inactive | –
46 | O=[N+]([O-])c1ccc(N=Cc2c(O)ccc3ccccc23)cc1 | inactive | –
47 | CCCCC(CC)CN (stereo not drawn) | inactive | –
48 | COc1cc(C(=O)OCC(=O)NC23CC4CC(CC(C4)C2)C3)cc(OC)c1OC | inactive | –
49 | O=C(CSc1nnc(CN2CCCC2)n1-c1ccc(F)cc1)c1ccc2c(c1)OCO2 | inactive | –
50 | FC(F)(F)c1ccccc1-c1cc(NCc2ccccc2)ncn1 | inactive | –
51 | COc1ccc(-c2ccc(C3C4C=CCCC4(C)C(=O)N3Cc3ccccc3)c(F)c2)cc1OC (stereo not drawn) | inactive | –
52 | COC(=O)[C@@]1(C)C=C[C@@H](Cc2ccccc2)N1C(C)=O | inactive | –
53 | CN1CCN(c2ccc(NC(=O)c3cc(Cl)c4c(c3)OCCO4)cc2)CC1 | inactive | –
54 | C=C1CCN(C(CC(C)C)C(=O)NCc2cc(OC)c(OC)c(OC)c2)S(=O)(=O)c2ccccc21 (stereo not drawn) | inactive | –
55 | O=C(Nc1cccc(C(=O)NC2CC2)c1)c1ccc(F)c(S(=O)(=O)N2CCOCC2)c1 | inactive | –
56 | C=C(C)C(=O)c1ccc(F)cc1 | inactive | –
57 | O=C(CCNC(=O)c1ccc([N+](=O)[O-])cc1)NC1CCCCC1 | inactive | –
58 | CC1(C)OC2CC3C4CCC5=CC(=O)CCC5(C)C4(F)C(O)CC3(C)[C@]2(C(=O)CCl)O1 (stereo partly drawn) | inactive | –
59 | Cn1c2cc(B(O)O)sc2c2cnn(Cc3ccccc3F)c(=O)c21 | inactive | –
60 | O=C(CN1CCCCC1)Nc1ccccc1C(=O)NC1CC1 | inactive | –
61 | COc1cccc(NC(=O)CN(C)C(=O)/C=C/c2cn(-c3ccccc3)nc2-c2cccs2)c1 | inactive | –
62 | CN1CCN(c2ncc3nc(-c4ccc(Cl)cc4)c(=O)n(-c4ccccc4)c3n2)CC1 | inactive | –
63 | CCOc1ccc(N(CC(=O)NCCc2ccc(F)cc2)S(=O)(=O)c2ccccc2)cc1 | inactive | –
64 | O=S(=O)(NC1CCN(S(=O)(=O)c2ccc3c(c2)OCCO3)CC1)c1c(F)cccc1F | inactive | –
65 | CC(C)(C)c1ccc(S(=O)(=O)N2CCN(C(=O)c3ccc4c(c3)C(=O)N(Cc3ccncc3)C4=O)CC2)cc1 | inactive | –
66 | Cc1cc(N(C)C)nc(Cl)n1 | inactive | –

Row | Compound | activity change, negative = inhibition | Potency
67 | CC(=O)c1ccc(N2CCN(C(=O)c3ccc(Cl)c(S(=O)(=O)NC4CC4)c3)CC2)c(F)c1 | inactive | –
68 | CCCCn1c(N)c(N(CCC(C)C)C(=O)COC(=O)c2ccc(CC)cc2)c(=O)[nH]c1=O | inactive | –
69 | CCc1c2c(nc3ccc(O)cc13)-c1cc3c(c(=O)n1C2)COC(=O)[C@]3(O)CC | inactive | –
70 | O=C(c1cnccn1)N1CCC2(CCN(Cc3cc(C(F)(F)F)cc(C(F)(F)F)c3)CC2)CC1 | inactive | –
71 | O=C1[C@H]2[C@H]3[C@H](O)[C@H](O)C/C(=N/OCc4ccccc4)[C@H]3CC[C@@H]2C(=O)N1Cc1ccccc1 | 4.77% [at 12.8 µM] (inactive) | –
72 | Cc1ccccc1CN1C(=O)c2ccccc2Sc2ccc(C(=O)NCCCN3CCOCC3)cc21 | – | 11.2 µM (active)
73 | CCOc1[nH]n(-c2ccc(Cl)cc2)c(=O)c1C=Nc1ccc(O)cc1 | inactive | –
74 | Cn1nc(C(=O)OCC(=O)N(Cc2ccccc2)C(C)(C)C)c2ccccc2c1=O | inactive | –
75 | CC(=O)CC(C)C | inactive | –
76 | O=S(O)S(=O)(=O)O | inactive | –
77 | CCCCC/C=C\C[C@H](O)/C=C/C=C/C=C/[C@@H](O)CCCC(=O)O | inactive | –
78 | CC(C)[C@@H](CC(=O)N[C@@H]1CCNC[C@H]1C(=O)N[C@H](CC(=O)N[C@@H](CCC(=O)O)CC(=O)O)Cc1ccccc1)NC(=O)C[C@H](CO)NC(=O)[C@@H]1CNCC[C@H]1N | inactive | –
79 | COc1ccc(-c2nc3c(c4c2C[C@H](c2ccccc2)OC4)CN(C(=O)C2CC2)CC3)c(C)c1 | -14.3% [at 12.8 µM] (inactive) | –
80 | COc1ccc(C2/C=C\CN(Cc3ccco3)C(C)C(=O)N2Cc2ccc(F)cc2)cc1 (stereo not drawn) | inactive | –
81 | O=C(CN1CCCCC1)NC(=O)Nc1ccccc1F | inactive | –
82 | COc1ccccc1CNS(=O)(=O)c1cc(C(=O)NCc2ccccn2)c(Cl)cc1Cl | inactive | –
83 | O=C(CSc1nnc(COc2ccc(Cl)cc2)n1Cc1ccco1)N1CCNC1=O | inactive | –
84 | Cc1[nH]c(C)c(S(=O)(=O)N2CCN(c3cccc(C(F)(F)F)c3)CC2)c1C(=O)N1CCCC1 | inactive | –
85 | C1CCC2OC2C1 (stereo not drawn) | inactive | –
86 | Cc1ccc(C(CC(=O)O)NC(=O)c2ccc(S(=O)(=O)N3CCCC3)cc2)cc1 (stereo not drawn) | inactive | –
87 | S=C(NCCCc1cnc[nH]1)NCCCN(Cc1ccc(Cl)c(Cl)c1)c1ccc(Br)cn1 | – | 1 µM (active)
88 | CNC(=O)[C@]1(C(F)(F)F)C[C@H](CCc2ccccc2)CCCO1 | inactive | –

Source: PubChem BioAssay AID2101 (National Center for Advancing Translational Sciences (NCATS), 2009)
